In experiment [1] the target is Transcription factor JunD (UniProt P17535). The experiment can be described thus: cross-link between two proteins; cross-linking mass spectrometry; other.
Experiment [2] has as its target Sin3 histone deacetylase corepressor complex component SDS3 (UniProt Q9H7L9). The description is as above.
The target of experiment [3] is Transcription initiation factor TFIID subunit 5 (UniProt Q15542). The experiment can be described thus: other; cross-linking mass spectrometry; other.
Experiment [4] addresses Transcription initiation factor TFIID subunit 9 (UniProt Q16594). The experiment can be described thus: other; cross-linking mass spectrometry; other.
The target in experiment [5] is Transcription initiation factor TFIID subunit 9B (UniProt Q9HBM6). Kind of experiment: other; cross-linking mass spectrometry; other.
Sequence of Transcription initiation factor TFIID subunit 9B (Q9HBM6 whole entry): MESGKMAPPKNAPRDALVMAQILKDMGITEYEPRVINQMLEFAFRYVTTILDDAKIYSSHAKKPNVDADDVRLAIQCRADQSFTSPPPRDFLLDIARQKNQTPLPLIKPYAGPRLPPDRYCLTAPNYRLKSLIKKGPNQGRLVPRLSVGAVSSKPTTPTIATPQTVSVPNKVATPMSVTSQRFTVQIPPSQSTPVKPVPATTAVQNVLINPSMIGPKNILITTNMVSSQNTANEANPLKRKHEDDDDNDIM
The target of experiment [6] is Transcription initiation factor TFIID subunit 12 (UniProt Q16514). The experiment can be described thus: cross-link between two proteins; cross-linking mass spectrometry; other.
Sequence of Transcription initiation factor TFIID subunit 12 (Q16514 whole entry): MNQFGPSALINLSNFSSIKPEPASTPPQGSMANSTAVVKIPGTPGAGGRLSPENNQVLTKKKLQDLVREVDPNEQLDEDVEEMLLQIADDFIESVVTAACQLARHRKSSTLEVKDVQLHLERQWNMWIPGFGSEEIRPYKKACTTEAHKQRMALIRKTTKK
Experiment [7] deals with Splicing factor 3A subunit 1 (UniProt Q15459). The experiment is described as above.
For experiment [8], the target named is ELAV-like protein 1 (UniProt Q15717). The experiment can be described thus: other; affinity purification or IP with mass spectrometry; other.
Experiment [9] has as its target Heterogeneous nuclear ribonucleoprotein L (UniProt P14866). Kind of experiment: cross-link between two proteins; affinity purification or IP with mass spectrometry; cross-linking mass spectrometry; other.
For experiment [10], the target named is Probable ATP-dependent RNA helicase DDX23 (UniProt Q9BUQ8). The experiment can be described thus: cross-link between two proteins; cross-linking mass spectrometry; other.
Sequence of Probable ATP-dependent RNA helicase DDX23 (Q9BUQ8 whole entry): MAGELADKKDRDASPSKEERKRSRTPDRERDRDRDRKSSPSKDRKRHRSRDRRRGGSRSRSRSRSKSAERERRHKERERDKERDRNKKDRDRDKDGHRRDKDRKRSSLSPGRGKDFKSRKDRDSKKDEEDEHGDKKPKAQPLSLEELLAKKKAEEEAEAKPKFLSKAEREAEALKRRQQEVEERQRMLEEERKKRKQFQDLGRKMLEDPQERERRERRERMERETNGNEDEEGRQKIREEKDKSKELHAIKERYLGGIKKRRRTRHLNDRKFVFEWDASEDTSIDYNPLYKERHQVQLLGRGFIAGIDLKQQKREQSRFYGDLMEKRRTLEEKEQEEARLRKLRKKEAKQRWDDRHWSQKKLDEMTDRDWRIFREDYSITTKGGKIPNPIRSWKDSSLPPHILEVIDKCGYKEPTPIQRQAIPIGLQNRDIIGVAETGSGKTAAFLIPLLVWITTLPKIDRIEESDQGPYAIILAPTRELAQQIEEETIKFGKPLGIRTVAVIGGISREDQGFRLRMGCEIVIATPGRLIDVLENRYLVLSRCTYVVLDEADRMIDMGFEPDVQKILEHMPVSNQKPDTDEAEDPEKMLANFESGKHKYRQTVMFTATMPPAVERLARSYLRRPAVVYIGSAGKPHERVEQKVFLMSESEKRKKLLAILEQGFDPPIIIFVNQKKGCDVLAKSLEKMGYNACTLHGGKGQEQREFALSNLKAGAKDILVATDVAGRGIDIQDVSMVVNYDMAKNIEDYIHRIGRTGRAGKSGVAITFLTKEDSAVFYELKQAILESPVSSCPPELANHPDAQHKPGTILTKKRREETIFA
Experiment [11] addresses Polyhomeotic-like protein 2 (UniProt Q8IXK0). Described as above.
Experiment [12] concerns the target RecQ-mediated genome instability protein 1 (UniProt Q9H9A7). The description is as above.
Experiment [13] addresses Apoptotic chromatin condensation inducer in the nucleus (UniProt Q9UKV3). Kind of experiment: cross-linking mass spectrometry; other.
Experiment [14] addresses Protein lin-54 homolog (UniProt Q6MZP7). Kind of experiment: cross-linking mass spectrometry; other.
For experiment [15], the target named is Protein lin-9 homolog (UniProt Q5TKA1). The experiment can be described thus: cross-linking mass spectrometry; other.
The target of experiment [16] is THO complex subunit 1 (UniProt Q96FV9). Kind of experiment: cross-linking mass spectrometry; other.
Experiment [17] concerns the target ATP-dependent chromatin remodeler CHD4 (UniProt Q14839). Kind of experiment: other; cross-linking mass spectrometry; other.
For experiment [18], the target named is Metastasis-associated protein MTA1 (UniProt Q13330). The experiment can be described thus: other; cross-linking mass spectrometry; other.
Experiment [19] deals with Transcriptional repressor p66-alpha (UniProt Q86YP4). Kind of experiment: other; cross-linking mass spectrometry; other.
Sequence of Transcriptional repressor p66-alpha (Q86YP4 whole entry): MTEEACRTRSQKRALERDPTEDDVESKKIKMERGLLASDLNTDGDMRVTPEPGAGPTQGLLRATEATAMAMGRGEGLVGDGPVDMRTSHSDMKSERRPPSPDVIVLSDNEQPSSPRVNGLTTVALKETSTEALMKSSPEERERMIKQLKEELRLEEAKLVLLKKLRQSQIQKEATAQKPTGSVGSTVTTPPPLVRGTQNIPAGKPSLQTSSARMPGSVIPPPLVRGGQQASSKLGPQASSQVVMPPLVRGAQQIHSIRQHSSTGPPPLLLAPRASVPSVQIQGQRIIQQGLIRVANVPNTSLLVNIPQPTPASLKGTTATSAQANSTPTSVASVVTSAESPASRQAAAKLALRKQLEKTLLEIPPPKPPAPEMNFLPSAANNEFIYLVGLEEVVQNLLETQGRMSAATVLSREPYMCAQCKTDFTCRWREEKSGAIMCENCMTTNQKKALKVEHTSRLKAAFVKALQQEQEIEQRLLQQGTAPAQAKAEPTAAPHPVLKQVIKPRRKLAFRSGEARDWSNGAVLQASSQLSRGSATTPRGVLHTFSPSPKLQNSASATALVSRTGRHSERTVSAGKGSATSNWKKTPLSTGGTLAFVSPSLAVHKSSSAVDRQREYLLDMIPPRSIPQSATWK
In experiment [20] the target is DNA topoisomerase 2-beta (UniProt Q02880). The experiment can be described thus: other; cross-linking mass spectrometry; other.
In experiment [21] the target is Heterogeneous nuclear ribonucleoprotein A/B (UniProt Q99729). The experiment can be described thus: other; cross-linking mass spectrometry; other.
Experiment [22] concerns the target Heterogeneous nuclear ribonucleoprotein Q (UniProt O60506). The experiment can be described thus: other; cross-linking mass spectrometry; other.
The target of experiment [23] is Histone H1.2 (UniProt P16403). The experiment can be described thus: other; cross-linking mass spectrometry; other.
In experiment [24] the target is Mediator of RNA polymerase II transcription subunit 17 (UniProt Q9NVC6). The experiment can be described thus: other; cross-linking mass spectrometry; other.
The target of experiment [25] is Methyl-CpG-binding domain protein 2 (UniProt Q9UBB5). The experiment can be described thus: other; cross-linking mass spectrometry; other.
Experiment [26] concerns the target Methylcrotonoyl-CoA carboxylase beta chain, mitochondrial (UniProt Q9HCC0). Kind of experiment: other; cross-linking mass spectrometry; other.
The target in experiment [27] is Probable ATP-dependent RNA helicase DDX23 (UniProt Q9BUQ8). The experiment can be described thus: other; cross-linking mass spectrometry; other.
Experiment [28] addresses Protein lin-54 homolog (UniProt Q6MZP7). Kind of experiment: other; cross-linking mass spectrometry; other.
Experiment [29] has as its target RNA-binding protein EWS (UniProt Q01844). The experiment can be described thus: other; cross-linking mass spectrometry; other.
Experiment [30] concerns the target Scaffold attachment factor B1 (UniProt Q15424). Kind of experiment: other; cross-linking mass spectrometry; other.
For experiment [31], the target named is Serine/arginine-rich splicing factor 1 (UniProt Q07955). The experiment can be described thus: other; cross-linking mass spectrometry; other.
In experiment [32] the target is Spindlin-1 (UniProt Q9Y657). Kind of experiment: other; cross-linking mass spectrometry; other.
For experiment [33], the target named is THO complex subunit 2 (UniProt Q8NI27). The experiment can be described thus: other; cross-linking mass spectrometry; other.
Sequence of THO complex subunit 2 (Q8NI27 whole entry, one chain of several): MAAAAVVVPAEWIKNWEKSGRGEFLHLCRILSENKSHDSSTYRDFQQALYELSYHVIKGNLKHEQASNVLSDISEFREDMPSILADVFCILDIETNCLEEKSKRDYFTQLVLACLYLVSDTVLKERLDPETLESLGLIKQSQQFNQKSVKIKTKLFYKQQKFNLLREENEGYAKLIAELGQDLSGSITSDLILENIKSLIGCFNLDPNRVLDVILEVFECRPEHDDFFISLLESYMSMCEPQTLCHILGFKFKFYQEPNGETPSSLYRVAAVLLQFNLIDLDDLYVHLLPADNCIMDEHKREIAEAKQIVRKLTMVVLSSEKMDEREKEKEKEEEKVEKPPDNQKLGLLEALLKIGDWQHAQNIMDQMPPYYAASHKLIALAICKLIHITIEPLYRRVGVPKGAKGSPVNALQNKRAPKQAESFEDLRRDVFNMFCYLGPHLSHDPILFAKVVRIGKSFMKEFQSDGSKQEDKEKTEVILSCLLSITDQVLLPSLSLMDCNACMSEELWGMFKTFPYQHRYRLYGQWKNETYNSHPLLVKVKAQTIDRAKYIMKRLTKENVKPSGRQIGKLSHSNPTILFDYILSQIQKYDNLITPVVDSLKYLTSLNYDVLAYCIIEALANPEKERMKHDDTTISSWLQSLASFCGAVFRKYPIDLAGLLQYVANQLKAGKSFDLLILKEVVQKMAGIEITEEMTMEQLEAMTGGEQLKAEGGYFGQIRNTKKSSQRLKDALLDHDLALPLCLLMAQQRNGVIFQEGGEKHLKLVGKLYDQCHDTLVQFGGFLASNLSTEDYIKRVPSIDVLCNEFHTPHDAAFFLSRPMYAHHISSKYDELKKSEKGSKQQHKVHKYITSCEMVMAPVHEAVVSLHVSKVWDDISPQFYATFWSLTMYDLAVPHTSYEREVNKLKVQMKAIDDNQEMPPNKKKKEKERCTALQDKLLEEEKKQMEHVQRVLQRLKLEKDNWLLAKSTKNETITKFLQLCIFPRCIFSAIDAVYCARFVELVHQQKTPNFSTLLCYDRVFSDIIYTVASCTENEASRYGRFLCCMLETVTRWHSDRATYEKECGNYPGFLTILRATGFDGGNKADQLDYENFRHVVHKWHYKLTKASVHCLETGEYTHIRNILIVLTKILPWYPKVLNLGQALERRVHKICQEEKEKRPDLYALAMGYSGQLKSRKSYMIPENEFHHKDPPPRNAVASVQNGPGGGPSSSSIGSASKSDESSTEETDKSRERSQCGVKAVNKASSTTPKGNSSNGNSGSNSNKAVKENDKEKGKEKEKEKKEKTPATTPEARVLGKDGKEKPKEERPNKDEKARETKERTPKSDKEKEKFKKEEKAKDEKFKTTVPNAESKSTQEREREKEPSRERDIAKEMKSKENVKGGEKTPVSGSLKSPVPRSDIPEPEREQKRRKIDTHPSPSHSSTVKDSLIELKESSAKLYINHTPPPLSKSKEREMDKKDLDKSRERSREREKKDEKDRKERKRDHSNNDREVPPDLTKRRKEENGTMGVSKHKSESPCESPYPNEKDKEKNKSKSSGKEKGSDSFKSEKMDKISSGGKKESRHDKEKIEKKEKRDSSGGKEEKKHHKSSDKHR
The target in experiment [34] is THO complex subunit 7 (UniProt Q6I9Y2). The experiment can be described thus: other; cross-linking mass spectrometry; other.
Sequence of THO complex subunit 7 (Q6I9Y2 whole entry, one chain of several): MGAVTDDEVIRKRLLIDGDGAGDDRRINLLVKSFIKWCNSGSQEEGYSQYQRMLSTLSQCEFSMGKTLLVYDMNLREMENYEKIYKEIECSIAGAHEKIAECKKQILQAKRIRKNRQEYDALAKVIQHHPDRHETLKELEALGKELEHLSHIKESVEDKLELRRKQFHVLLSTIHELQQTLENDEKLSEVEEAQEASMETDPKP
Experiment [35] has as its target Torsin-1A-interacting protein 1 (UniProt Q5JTV8). Kind of experiment: other; cross-linking mass spectrometry; other.
Experiment [36] deals with Transcription initiation factor TFIID subunit 12 (UniProt Q16514). The experiment can be described thus: other; cross-linking mass spectrometry; other.
The target of experiment [37] is Trifunctional enzyme subunit beta, mitochondrial (UniProt P55084). Kind of experiment: other; co-fractionation; cross-linking mass spectrometry; other.

Sequence of Protein lin-54 homolog (Q6MZP7 whole entry): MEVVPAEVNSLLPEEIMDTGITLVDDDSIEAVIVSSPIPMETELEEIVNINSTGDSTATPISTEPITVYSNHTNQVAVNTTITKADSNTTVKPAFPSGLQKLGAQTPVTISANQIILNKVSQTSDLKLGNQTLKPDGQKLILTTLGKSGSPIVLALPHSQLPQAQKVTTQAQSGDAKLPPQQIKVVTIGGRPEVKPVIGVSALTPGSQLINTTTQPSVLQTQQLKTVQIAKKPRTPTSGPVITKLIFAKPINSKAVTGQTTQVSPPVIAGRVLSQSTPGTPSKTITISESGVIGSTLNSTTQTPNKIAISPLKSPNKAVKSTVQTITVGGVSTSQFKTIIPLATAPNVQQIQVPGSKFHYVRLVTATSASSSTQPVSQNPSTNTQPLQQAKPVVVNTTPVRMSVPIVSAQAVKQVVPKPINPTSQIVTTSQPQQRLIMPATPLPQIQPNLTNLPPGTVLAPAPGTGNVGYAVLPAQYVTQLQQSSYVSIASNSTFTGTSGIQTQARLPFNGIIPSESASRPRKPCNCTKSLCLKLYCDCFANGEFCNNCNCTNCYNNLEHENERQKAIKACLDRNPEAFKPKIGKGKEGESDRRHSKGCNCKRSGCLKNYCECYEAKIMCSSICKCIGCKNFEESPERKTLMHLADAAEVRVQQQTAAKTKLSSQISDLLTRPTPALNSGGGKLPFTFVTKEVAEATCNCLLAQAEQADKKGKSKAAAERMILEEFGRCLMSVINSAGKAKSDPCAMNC
Sequence of Transcription initiation factor TFIID subunit 9 (Q16594 whole entry): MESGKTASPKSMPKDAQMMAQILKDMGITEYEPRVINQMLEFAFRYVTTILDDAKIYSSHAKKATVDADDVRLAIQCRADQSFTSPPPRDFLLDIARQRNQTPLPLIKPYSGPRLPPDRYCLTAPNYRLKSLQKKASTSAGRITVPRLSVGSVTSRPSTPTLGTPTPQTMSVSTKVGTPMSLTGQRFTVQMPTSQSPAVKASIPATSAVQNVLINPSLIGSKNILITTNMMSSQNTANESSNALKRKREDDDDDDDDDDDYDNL
Sequence of Sin3 histone deacetylase corepressor complex component SDS3 (Q9H7L9 whole entry, one chain of several): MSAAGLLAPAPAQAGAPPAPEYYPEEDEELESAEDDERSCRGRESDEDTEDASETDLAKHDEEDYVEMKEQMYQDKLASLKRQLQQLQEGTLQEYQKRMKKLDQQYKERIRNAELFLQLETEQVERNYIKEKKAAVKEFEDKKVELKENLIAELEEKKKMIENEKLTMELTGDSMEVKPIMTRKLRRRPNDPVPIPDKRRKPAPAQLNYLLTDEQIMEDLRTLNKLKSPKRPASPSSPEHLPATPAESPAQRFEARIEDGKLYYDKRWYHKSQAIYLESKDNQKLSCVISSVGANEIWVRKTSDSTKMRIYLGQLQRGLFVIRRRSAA

Regarding “Cyclic AMP-dependent transcription factor ATF-2, P15336”, the “listed as a hit” value in experiment [1] was “yes”.

Consider “Paired amphipathic helix protein Sin3a, Q96ST3”, for which the “listed as a hit” value in [2] is “yes”.

As for “Transcription initiation factor TFIID subunit 4, O00268”, the “listed as a hit” value in experiment [3], in [4], in [5] and in [6] was “yes” in each case.

Regarding Splicing factor 3B subunit 2, Q13435, in experiment [7], the “listed as a hit” value was “yes”.

With “Heterogeneous nuclear ribonucleoproteins C1/C2, P07910”, the “listed as a hit” value in [8] and in experiment [9] was “yes” each time.

As for “116 kDa U5 small nuclear ribonucleoprotein component, Q15029”, in experiment [10], the “listed as a hit” value was “yes”.

For “E3 ubiquitin-protein ligase RING1, Q06587”, the “listed as a hit” value in experiment [11] is on record as “yes”.

Consider DNA topoisomerase 3-alpha, Q13472, for which, in [12], the “listed as a hit” value is on record as “yes”.

On to “U5 small nuclear ribonucleoprotein 200 kDa helicase, O75643”, for which the “listed as a hit” value in experiment [10] is given as “yes”.

With “Histone deacetylase complex subunit SAP18, O00422”, in experiment [13], the “listed as a hit” value is on record as “yes”.

Regarding Protein lin-52 homolog, Q52LA3, the “listed as a hit” value in experiment [14] and in [15] was “yes” in each case.

As for THO complex subunit 2, Q8NI27, the “listed as a hit” value in [16] was “yes”.

For the substance “Metastasis-associated protein MTA2, O94776”, the “listed as a hit” value in experiment [17], in experiment [18] and in [19] was “yes” in each case.

For the substance DNA topoisomerase 2-alpha, P11388, the “listed as a hit” value in [20] is “yes”.

Turning to “Heterogeneous nuclear ribonucleoprotein U, Q00839”, the “listed as a hit” value in experiment [21] is reported as “yes”.

As to “Heterogeneous nuclear ribonucleoprotein R, O43390”, in experiment [22], the “listed as a hit” value is “yes”.

As to Histone H1.3, P16402, the “listed as a hit” value in [23] is recorded as “yes”.

On to “Mediator of RNA polymerase II transcription subunit 6, O75586”, for which, in experiment [24], the “listed as a hit” value is listed as “yes”.

Regarding “Transcriptional repressor p66-beta, Q8WXI9”, the “listed as a hit” value in experiment [25] is listed as “yes”.

With “Methylcrotonoyl-CoA carboxylase subunit alpha, mitochondrial, Q96RQ3”, in experiment [26], the “listed as a hit” value was “yes”.

Turning to “CD2 antigen cytoplasmic tail-binding protein 2, O95400”, the “listed as a hit” value in experiment [27] is “yes”.

As to Protein lin-9 homolog, Q5TKA1, the “listed as a hit” value in [28] is “yes”.

Consider RNA-binding protein FUS, P35637, for which, in experiment [29], the “listed as a hit” value is “yes”.

With Scaffold attachment factor B2, Q14151, the “listed as a hit” value in experiment [30] is listed as “yes”.

Take “Serine/arginine-rich splicing factor 3, P84103”: in experiment [31], the “listed as a hit” value is “yes”.

“Spindlin interactor and repressor of chromatin-binding protein, Q9BUA3”: the “listed as a hit” value in [32] is “yes”.

Turning to THO complex subunit 5, Q13769, the “listed as a hit” value in experiment [33] and in experiment [34] was “yes” in each case.

As for Prelamin-A/C, P02545, the “listed as a hit” value in [35] is recorded as “yes”.

On to “Transcription initiation factor TFIID subunit 5, Q15542”, for which the “listed as a hit” value in [36] and in [5] was “yes” each time.

“Transcription initiation factor TFIID subunit 6, P49848”: in [5], the “listed as a hit” value is on record as “yes”.

Regarding “ATP-dependent chromatin remodeler CHD4, Q14839”, in experiment [19], the “listed as a hit” value is reported as “yes”.

As to “Trifunctional enzyme subunit alpha, mitochondrial, P40939”, the “listed as a hit” value in [37] is reported as “yes”.

(Values after article PMC10954555.)
